Only some compounds are listed: those with a hit (about 7.4% of all), similar ones and a draw of the others.
FLuc modulator: inhibits or activates purified firefly luciferase, miR-21 counter-screen | purified FLuc, Km substrates, luminescence inhibition | Potency, µM (top dose mostly 57.5 µM), without a hit: at the top dose activity change, negative = inhibition, usual class: inhibitors | 360,000 tested, 6.9% active;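 further: plate controls were vehicle for no effect and reference inhibitor for full effect; nearly all actives have a fitted effect of over 55% in size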
Target sequence (P08659 whole entry, looked up): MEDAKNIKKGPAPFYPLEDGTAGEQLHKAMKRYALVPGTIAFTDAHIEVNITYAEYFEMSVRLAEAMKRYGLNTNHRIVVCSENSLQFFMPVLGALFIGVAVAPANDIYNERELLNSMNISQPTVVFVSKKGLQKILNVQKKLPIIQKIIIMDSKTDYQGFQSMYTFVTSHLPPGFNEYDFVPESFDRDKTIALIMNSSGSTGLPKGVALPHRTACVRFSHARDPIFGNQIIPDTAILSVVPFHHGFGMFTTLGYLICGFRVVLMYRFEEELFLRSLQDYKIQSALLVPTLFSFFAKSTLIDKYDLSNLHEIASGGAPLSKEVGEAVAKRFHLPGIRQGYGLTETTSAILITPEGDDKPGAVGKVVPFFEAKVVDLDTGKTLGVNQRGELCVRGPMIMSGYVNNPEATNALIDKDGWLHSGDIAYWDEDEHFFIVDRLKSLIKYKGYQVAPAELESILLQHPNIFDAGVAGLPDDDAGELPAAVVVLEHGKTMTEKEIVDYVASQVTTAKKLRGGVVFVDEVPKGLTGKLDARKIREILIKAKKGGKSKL
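Purified P. pyralis luciferase (10nM final) with 10uM D-luciferin and 10uM ATP (Km levels) in 50mM Tris acetate pH 7.5, 10mM Mg acetate, 0.01% Tween-20, 0.05% BSA; qHTS 6-point titration, ~60 µM downward; luminescence read.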
SMN2 splice up: enhancers of SMN2 splice variant expression; HEK293 SMN2-luciferase splicing reporter, luminescence, 30-36 h; Potency, µM (doses to about 46.1 µM), inactives show top-dose activity change, positive = activation, most hits filed as activators; 210,000 tested, 2.8% active; further: % of control where 0% means no effect; nearly all actives have a fitted effect of over 55% in size
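HEK293 cells carry an SMN2 minigene-luciferase reporter in which exon 7 inclusion puts luciferase in frame. Cells were seeded at 2000 cells/well, attached for 10-12 hours, then exposed to compounds for 30-36 hours at 37C before ONE-Glo luminescence.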
NPC1 promoter act: activators of NPC1 promoter. Huh7 NPC1 promoter luciferase reporter, 24 h. 320,000 tested, 2.4% active. AID 485313. Potency, µM (series often up to 9.22 µM), for inactives: at the highest dose activation, usual class: activators; further: % of control where 0% means no effect; nearly all actives have a fitted effect of over 60% in size
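Luminescence read-out of NPC1 promoter-driven luciferase in stably transfected Huh7 cells; compounds delivered in DMSO and left 24 h at 37C, 5% CO2, qHTS titration format.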
ELG1 genotox: inducers of genotoxicity in HEK293T ELG1-luciferase cells; HEK293T ELG1-luciferase reporter, luminescence, 16 h; Potency, µM (top dose mostly 46 µM), for the others: at the highest dose activity change, positive = activation, usual class: activators; 330,000 tested, 1.3% active; further: % of control where 0% means no effect; nearly all actives have a fitted effect of over 60% in size
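Step 1: seed 2,000 HEK293T ELG1-luciferase cells per well. Step 2: add compound or DMSO, incubate 16 hr at 37 °C. Step 3: ONE-Glo, 30 min at room temperature, read luminescence.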
Rab9 promoter act: activators of Rab9 promoter. Huh7 Rab9 promoter-luciferase reporter, luminescence, 24 h. Potency, µM (highest dose often 9.22 µM), for the others: top-dose activation, negative = inhibition, usual class: activators. 320,000 tested, 2.8% active. AID 485297; further: % of control where 0% means no effect; nearly all actives have a fitted effect of over 60% in size
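Luciferase signal after 10 min detection reagent at ambient indicates Rab9 promoter upregulation; stably transfected Huh7 cells were treated 24 h with compound in DMSO at 37 °C, 5% CO2.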
* = called active by the depositor; ? = inconclusive; . = not tested or not shown; [ ] = remark or other dose. The call rests on the fitted dose curve; in most records, active means well fitted curve in the direction sought with a large enough effect; inconclusive means small, poorly fitted or top-dose-only effect, or another doubt; inactive means no such curve, though single readings can be large; an effect the other way counts as inactive or inconclusive. Potency means the concentration at half of the fitted maximal effect.

SMILES	FLuc modulator	SMN2 splice up	NPC1 promoter act	ELG1 genotox	Rab9 promoter act
CCc1cc2c(=O)n(CC(C)C)cnc2s1	?	14µM*	?	-1%	?
Nc1ccc(Nc2nc3ccccc3[nH]2)cc1	-22%	.	2%	0%	3%
CSCCOC(=O)COc1ccc(/C=N/NC(=O)c2nn(C)cc2Cl)cc1	13µM*	-22%	-5%	3%	-7%
COc1cccc(NC(=O)CSC2=Nc3ccccc3N=C(c3ccc(F)cc3)C2)c1	-3%	.	.	.	.
CCSc1nnc2c(n1)OC(c1ccc(OC)cc1OC)N(C(C)=O)c1ccccc1-2 (stereo not drawn)	5%	7%	.	.	.
Cc1c(C(=O)NCc2cccs2)oc2ccc(Br)cc12	19µM*	-20%	1%	18µM*	14%
Clc1cccc2sc(N3CCCCC3)nc12	24µM*	?	29%	23µM*	?
CC1CCCN(c2ncnc3c2cnn3-c2ccccc2)C1 (stereo not drawn)	0.19µM*	.	0.35µM*	?	0.14µM*
N#C/C(=C\c1cccs1)C(=O)c1ccccc1Cl	21µM*	.	2%	-10%	-6%
CC(C)(C)c1ccc(OCCC(=O)OCC(=O)NC2CCS(=O)(=O)C2)cc1 (stereo not drawn)	?	.	-4%	0%	-6%
Cc1cc(C)c2nc(N3CCN(C(=O)c4ccco4)CC3)sc2c1	17µM*	.	27%	5%	?
COc1ccc2cc(/C(C)=N/NC(=O)C3CC3)ccc2c1	2.4µM*	16µM*	2.5µM*	18µM*	2.8µM*
Cc1ccc(O)c(NC(=O)c2cc(-c3ccccc3)on2)c1	?	.	?	16µM*	15%
O=C(Nc1cccc([N+](=O)[O-])c1)c1ccc(CN2CCOCC2)cc1	17µM*	.	22%	7%	24%
CN(C)C(=O)c1c(NC(=O)c2ccccc2F)sc2c1CCCC2	-5%	-11%	.	.	.
COc1ccc2nc(Nc3sc4c(c3C(N)=O)CCCC4)sc2c1	11µM*	29%	8%	17%	3%
Cc1ccc2nc(-c3ccc(NC(=O)CN4CCN(C(=O)c5ccco5)CC4)cc3)sc2c1	4.8µM*	?	?	?	?
COc1ccc(C(=O)Nc2ccc3nc(C)sc3c2)cc1OC	?	.	18%	23%	?
COc1cccc(CNC(=O)C(Cc2ccccc2)NS(=O)(=O)c2ccc3c(c2)oc(=O)n3C)c1 (stereo not drawn)	0%	-5%	.	.	.
O=C(NCCCN1CCCC1=O)c1cc(-c2ccc3c(c2)OCO3)nc2ccccc12	24µM*	-5%	0%	-14%	-4%
Cc1cc2c(c(=O)n1Cc1ccccc1)C1O[C@](c3ccsc3)(Cc3ccccc31)O2	-14%[11.5 µM]	.	-1%[1.84 µM]	.	-11%[1.84 µM]
COc1cc(-c2noc(-c3ccc(NC4CCCC4)c([N+](=O)[O-])c3)n2)cc(OC)c1OC	-6%	.	.	.	.
CCOc1ccc(-c2ccc(SCC(=O)Nc3nnc(C)s3)nn2)cc1	0.3µM*	?	?	0%	?
COC(=O)N/N=C/c1ccc(-c2ccc(Cl)cc2Cl)o1	?	.	-3%	5%	8%
COc1cc(Cl)c(C)cc1NC(=O)CCc1nc2cccnc2n1-c1ccccc1	5%	-11%	.	.	.
SMILES	FLuc modulator	SMN2 splice up	NPC1 promoter act	ELG1 genotox	Rab9 promoter act
Cc1ccc(C(=O)Nc2ccccc2C(=O)NC(Cc2ccccc2)C(=O)O)cc1 (stereo not drawn)	11µM*	13%	14%	13%	24%
C=CCOC(=O)N[C@H](c1cccc(C(F)(F)F)c1)C(C(C)=O)C(C)=O	.	-4%	.	.	.
COc1cccc(C(=O)Cn2c(=N)n(C)c3ccccc32)c1	1.2µM*	1.3µM*	0.56µM*	0.37µM*	?
O=C1c2ccccc2C(=O)N1Cc1nc(-c2ccccn2)no1	-15%	-13%	.	.	.
O=C(/C=C/c1ccco1)c1ccc(O)cc1	13µM*	6%	13%	?	?
COc1ncc2nc(-c3cc(F)cc(F)c3)c(=O)n(CCc3ccccc3)c2n1	.	-14%	.	.	.

High-throughput results (PubChem BioAssay)
